# Screening data: PubChem BioAssay, Broad Institute
# GSIS activator = primary screen for activators of insulin secretion dependent on glucose, INS-1E cells, GLuc reporter luminescence | INS-1E GLuc reporter insulin secretion, 2-3 h | activation, % at 16.6 µM | 370,000 compounds, 0.61% hits | AID 743287;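 active means lowest replicate activation of at least 40%, so every replicate reaches that level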;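 further: 0% = median of neutral control wells and 100% = median of IBMX positive control wells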
# MLL AF4-AF9 inh = MLL-AF4/AF9 protein interaction inhibition; AID 651704; inhibition, % at 10 µM; 350,000 compounds, 0.47% hits; P42568; AlphaScreen, biotin-AF4 peptide binding to FLAG-AF9;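 active means every replicate reaching a set inhibition limit, whatever the replicate mean, cut at about 25% in these data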;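 further: 0% = plate neutral control median and 100% = total signal loss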
# Target sequence (P42568 whole entry, looked up): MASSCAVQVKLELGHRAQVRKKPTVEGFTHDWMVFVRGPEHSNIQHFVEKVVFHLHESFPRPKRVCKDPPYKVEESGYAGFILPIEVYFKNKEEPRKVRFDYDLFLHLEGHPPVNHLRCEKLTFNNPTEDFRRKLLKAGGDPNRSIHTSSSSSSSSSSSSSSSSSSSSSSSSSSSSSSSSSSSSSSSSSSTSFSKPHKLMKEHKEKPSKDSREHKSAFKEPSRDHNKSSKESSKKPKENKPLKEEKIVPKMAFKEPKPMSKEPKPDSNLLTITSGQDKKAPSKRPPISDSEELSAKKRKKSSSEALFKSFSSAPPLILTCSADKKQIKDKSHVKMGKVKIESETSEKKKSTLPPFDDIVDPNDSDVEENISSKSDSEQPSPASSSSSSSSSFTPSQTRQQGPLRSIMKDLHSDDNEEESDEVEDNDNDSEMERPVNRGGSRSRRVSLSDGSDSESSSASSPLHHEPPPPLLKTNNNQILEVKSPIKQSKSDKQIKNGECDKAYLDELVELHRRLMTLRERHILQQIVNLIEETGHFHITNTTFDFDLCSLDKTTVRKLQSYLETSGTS
# dFosB activator = activators of mouse delta FosB homodimer. P13346. purified delta FosB, TAMRA-CDK5 oligo fluorescence polarization; percent of positive-control signal above neutral wells. activation, % at 25 µM. 340,000 compounds, 0.99% hits. AID 493131;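 active means mean activation above about 17%, with every replicate also reaching it, limit read from the data, passing the limit was not always enough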
# RAD52 anneal inh = blocks human RAD52 DNA annealing; recombinant RAD52 DNA annealing, FRET fluorescence; inhibition, % at 18.7 µM; 360,000 compounds, 0.46% hits; AID 651710;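 active means every replicate showing at least 50% inhibition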
# DENV2 CPE = protects cells from dengue virus 2 cytopathic effect; DENV2-infected cells, cytopathic effect rescue, plate reader; CPE inhibition, % at 9.99 µM; 350,000 compounds, 1.7% hits; AID 651640; in the data active means CPE inhibition above about 20%, passing the limit was not always enough; tested in BHK-21 cells;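 further: 0% = median of neutral control wells and 100% = median of positive control wells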
# RAD54 branch = inhibitors of human RAD54 branch migration. Q92698. RAD54 Holliday junction branch migration, FAM/BHQ fluorescence. inhibition, % at 10.4 µM. 360,000 compounds, 0.14% hits. AID 602329;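 active means mean normalized replicate activity at least 40 and at least half of replicates scoring 40 or more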;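 further: 0% = median of neutral control wells and 100% = median of positive control wells; inhibitors cause a drop in the FAM fluorescence signal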
# An asterisk follows results filed as active; / = not tested or not shown; ! = not active in a repeat. The list is not random: actives were taken first. Their share in the collection is about 3.1%.
SMILES,GSIS activator,MLL AF4-AF9 inh,dFosB activator,RAD52 anneal inh,DENV2 CPE,RAD54 branch
C[C@@H]1CCCCO[C@H](CN(C)Cc2ccc(C(=O)O)cc2)[C@H](C)CN([C@H](C)CO)C(=O)c2cc(NC(=O)c3ccncc3)ccc2O1,11,-3,/,103*,42*,5
COc1ccc([C@H]2CC(=O)C=C(c3ccc(C(=O)O)cc3)C2)cc1OC,91*,0,5,-12,-10,-4
COc1ccccc1C(=O)Nc1ccc2c(c1)C(=O)N(C)C[C@@H](OC)[C@H](C)CN(CC1CC1)[C@@H](C)CO2,-3,0,/,10,6,-2
COc1cccc2sc3cc(NCc4ccc(C)o4)ccc3c(=O)c12,29,/,-4,-92,56*,11
C[C@@H](NC(=O)C[C@@H]1C[C@@H]2c3cc(NC(=O)NC4CCCC4)ccc3O[C@@H]2[C@H](CO)O1)c1ccccc1,6,/,/,/,/,/
Cc1ccc(S(=O)(=O)N[C@H]2C=C[C@H](CC(=O)NCc3ccc(Cl)c(Cl)c3)O[C@H]2CO)cc1,-13,0,/,7,1,1
CCC(=O)N1Cc2cc(C(=O)N(C)C)nc(-c3cccc(-c4cncnc4)c3)c2[C@H]1CCO,5,-38,/,12,-4,-9
COc1ccc(/C=N\NC(=O)c2cc(O)c(O)c(O)c2)cc1COc1ccc(C(=O)OCC(C)C)cc1,1,54*,-2,-14,2,1
COC(=O)C[C@H]1C[C@@H]2c3cc(NC(=O)Nc4ccc(OC)cc4)ccc3O[C@@H]2[C@H](CO)O1,-5,/,/,/,6,-5
O=C(c1cc(-c2ccccc2)nc2ccccc12)N1CCCC1,44*,-2,-5,0,-3,0
Cn1cnc([N+](=O)[O-])c1S(=O)(=O)c1ccc(Cl)cc1,82*,-6,6,-4,2,/
O=C(COC(=O)c1ccc(NS(=O)(=O)c2cccs2)cc1)Nc1nc2c(F)c(F)c(F)cc2s1,/,/,37*,/,/,/
C/C(CC(=O)Nc1ccc(Cl)c(Cl)c1)=N\NC(=O)Cc1ccccc1,-11,2,2,-11,51*,/
CC(C)C#Cc1ccc([C@@H]2[C@H](CO)N3C(=O)CN(C(=O)Cc4cccnc4)C[C@@H]23)cc1,1,/,/,/,/,/
C[C@@H]1CN([C@@H](C)CO)C(=O)c2cc(NS(=O)(=O)c3cn(C)cn3)ccc2O[C@@H](C)CCCCO[C@@H]1CN(C)S(=O)(=O)c1cccs1,14,-5,/,-122,2,-1
C[C@@H]1CN([C@H](C)CO)C(=O)Cc2cc(NS(=O)(=O)c3ccccc3)ccc2O[C@@H]1CN(C)Cc1ccc(Oc2ccccc2)cc1,-7,2,/,21,30*,-3
C[C@@H]1CCCCO[C@H](CN(C)S(=O)(=O)c2ccc(F)cc2)[C@@H](C)CN([C@H](C)CO)C(=O)c2cc(NC(=O)CCCN(C)C)ccc2O1,0,3,/,-2,34*,11
C[C@@H]1CCCCO[C@@H](CN(C)C(=O)Nc2ccc(C(F)(F)F)cc2)[C@@H](C)CN([C@@H](C)CO)C(=O)c2cc(NC(=O)C3CCCCC3)ccc2O1,3,-2,/,-28,-8,/
COc1ccc2c3c(n(C)c2c1)[C@@H](CO)N(Cc1ccccc1F)CC31CCN(C(=O)C2CCCC2)CC1,-9,-3,/,-150,3,/
O=C(COC(=O)c1cc(Br)ccc1O)Nc1ccc2c(c1)OCCO2,7,6,23*,-9,-4,6
NC(=O)Cn1cnc2c(nnn2-c2cccc(Cl)c2)c1=O,0,-2,-1,-8,3,-9
C[C@H]1CN([C@@H](C)CO)C(=O)c2cccc(NC(=O)Nc3ccc4c(c3)OCO4)c2O[C@@H]1CN(C)C(=O)Nc1ccccc1,-4,/,/,/,-1,3
C[C@@H](O)C#Cc1ccc([C@@H]2[C@@H](CO)N3CCCCN(C(=O)c4ccc5c(c4)OCO5)C[C@H]23)cc1,-1,1,/,6,-8,8
COc1ccc(NC(=O)C2CCC(CNS(=O)(=O)c3cccs3)CC2)cc1 (stereo unspecified),4,-2,4,-4,9,/
O=C(CN1C(=O)C(=O)N(Cc2ccccc2)C1=O)Nc1cc(Cl)cc(Cl)c1,-36,0,-8,-20,/,/
SMILES,GSIS activator,MLL AF4-AF9 inh,dFosB activator,RAD52 anneal inh,DENV2 CPE,RAD54 branch
Cc1ccc(NC(=O)CNC(=O)Cc2cccc3ccccc23)nc1,-4,-2,-4,-42,-4,-3
C[C@@H]1CN([C@H](C)CO)C(=O)c2cccc(NC(=O)c3ccncc3)c2O[C@H]1CN(C)Cc1ccc(C(=O)Nc2ccccc2N)cc1,9,10,/,-1,13,5
COCCCNC(=O)C[C@H]1C[C@@]2(C(=O)OC)C(=C[C@H](C(C)(C)C)O[C@@H]2C)N(CCC2=CCCCC2)C1=O,/,0,/,-4,3,/
COc1ccc(CN(CCNC(=O)CCCCC(=O)NCCN(Cc2ccc(OC)cc2)C(C)C)C(C)C)cc1,16,2,-10,-14,30*,/
CN1CCN(/N=C/c2ccc(-c3ccccc3)cc2)CC1,17,35*,2,-3,-6,1
CO[C@@H]1CN(C)C(=O)c2cc(NC(C)=O)ccc2OC[C@H](C)N(Cc2nccs2)C[C@@H]1C,-1,-6,/,11,59*,0
Cc1cccc(NS(=O)(=O)c2ccc(C(=O)NCC3CCCO3)cc2)c1C (stereo unspecified),-36,0,-7,-28,-10,2
O=C1CC(C(=O)Nc2ccc(Br)cc2)S/C(=N\N=C\c2ccco2)N1 (stereo unspecified),-6,-16,15,-8,-3,/
CN1CCN(C(=S)c2cn(Cc3ccccc3)c3ccccc23)CC1,-27,12,-2,-18,-4,6
COCC(=O)Nc1ccc2c(c1)C(=O)N(C)C[C@@H](OC)[C@@H](C)CN(Cc1ccccc1F)[C@H](C)CO2,-14,9,/,-9,0,-4
COc1cccc(NC(=O)Nc2ccc3c(c2)C(=O)N(C)C[C@H](OC)[C@@H](C)CN(CC2CC2)[C@H](C)CO3)c1,7,2,/,25,2,5
COCC#Cc1cnc2c(c1)C(=O)N([C@@H](C)CO)C[C@H](C)[C@H](CN(C)S(=O)(=O)c1ccccc1)O2,-1,-3,/,4,5,-4
CC(C)Cc1nn2c(=O)cc(COc3ccc(NC(=O)c4ccco4)cc3)nc2s1,47*,-7,9,-16,-5,8
CC(C)Cn1c(=O)c2ccccc2n2c(CCC(=O)O)nnc12,5,-1,6,-10,70*,-1
